# KB-V1 cytotox – KB-V1 MDR subline cytotoxicity. KB-V1 MDR cells viability, CellTiter-Glo, 72 h. Potency, µM (highest dose often 46.1 µM), hits mostly cytotoxic. 400,000 tested, 3.4% active. AID 1347076; note: % is set by controls: 0 for no effect and ±100 for the full control effect; nearly all actives have a fitted effect of over 60% in size
#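 Cells of the MDR subline KB-V1 are plated, dosed with compound at multiple concentrations, and incubated 72 h at 37 degrees C; CellTiter-Glo is then added and luminescence read after 10 min.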
# HT1080NT lethal – kills 2HG-producing HT-1080-NT fibrosarcoma cells | 360,000 tested, 1.6% active | AID 686970 | Potency, µM (highest dose often 46.1 µM), without a hit: top-dose activity, negative = less viability, most hits filed as cytotoxic | HT-1080-NT fibrosarcoma viability, CellTiter-Glo ATP luminescence, 48 h;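 note: NT is the 2HG producing partner of a matched IDH1 knockdown line; 0% = DMSO-treated cells and -100% = media-only wells without cells; nearly all actives have a fitted effect of over 55% in size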
#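 Compounds were tested in concentration-response format on HT-1080-NT cells for 48 hours at 37 degrees C. Cell viability came from CellTiter-Glo luminescence; curves were classified by r2, response magnitude and activity.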
# KB-3-1 tox – kills parental KB-3-1 adenocarcinoma cells; KB-3-1 viability, CellTiter-Glo ATP luminescence, 72 h; Potency, µM (top dose mostly 46.1 µM), most hits filed as cytotoxic; 400,000 tested, 1.4% active; AID 1347075; note: % is set by controls: 0 for no effect and ±100 for the full control effect; nearly all actives have a fitted effect of over 60% in size
#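 Screening of KB-3-1 cells (DMEM, 10% FBS, phenol-red free) ran from lowest to highest compound concentration; after 72 h at 37 °C viability was read luminescently and curves fitted.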
# HT1080 IDH1KD tx – HT-1080 IDH1 knockdown cell toxicity (counter line). 360,000 tested, 2% active. HT-1080 IDH1 knockdown viability, ATP luminescence, 48 h. Potency, µM (top dose mostly 46.1 µM), without a hit: at the highest dose activity, negative = toxicity, most hits filed as cytotoxic;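 note: 0% = DMSO wells and -100% = cell-free medium wells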
#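 Luminescent ATP read-out (CellTiter-Glo, 10 min at room temperature) after 48 h compound exposure at 37 °C gave viability of IDH1-knockdown HT-1080 cells. Activity was normalised to DMSO and cell-free wells, then fitted as concentration-response curves.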
# MCF10A rerep – DNA re-replication induction in MCF 10a cells | MCF 10A DNA re-replication, Hoechst nuclear intensity, 48 h | Potency, µM (titrated, usually from 46.1 µM), without a hit: at the top dose activity, positive = re-replication, usual class: activators | 350,000 tested, 2.9% active; note: % of control where 0% means no effect; nearly all actives have a fitted effect of over 50% in size
# SW480 rerep – induces DNA re-replication in SW480 colon adenocarcinoma cells. SW480 DNA re-replication, Hoechst DNA content imaging, 48 h. Potency, µM (series often up to 46.1 µM), for the others: at the highest dose re-replication activation, usual class: activators. 340,000 tested, 1.8% active. AID 624297; note: % of control where 0% means no effect; nearly all actives have a fitted effect of over 55% in size
#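 SW480 cells exposed to compounds for 48 hr at 37 C, 5% CO2, then Hoechst-stained 40 min. Nuclear DNA content imaged by fluorescence scanning (405 nm excitation, 500-530 nm emission); re-replication scored as increased high-intensity nuclei.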
# An asterisk follows results filed as active; i = inactive; ? = inconclusive; / = no result shown; [ ] = dose if it differs, or a comment. Sampled rows, rich in hits. Any-hit rate of the full collection: about 7.9%. Calls come from the whole dose curve; as a rule, active = well fitted curve in the direction sought with a large enough effect; inconclusive = small, poorly fitted or top-dose-only effect, or another doubt; inactive = no such curve, though single readings can be large; an effect the other way counts as inactive or inconclusive. Potency is the fitted concentration of half-maximal effect.
SMILES,KB-V1 cytotox,HT1080NT lethal,KB-3-1 tox,HT1080 IDH1KD tx,MCF10A rerep,SW480 rerep
CCOC(=O)c1c(Cl)c(C)nn1-c1nc(OC)cc(OC)n1,2.9µM*,14%,?,0%,-50%,-330%
Oc1ccc(Cl)cc1C1=NNC(c2cc(Br)cc3c2OCOC3)C1 (configuration not stated),i,-16%,?,-11%,11%,116%
CCOc1ccccc1/C=N/Nc1ccnc(=O)[nH]1,i,-15%,i,0%,3%,5%
OC(COc1c(F)cc(Br)cc1F)CN1CCN(c2ccc(F)cc2)CC1 (configuration not stated),16µM*,-21%,?,-3%[9.24 µM],17%,-3%
Cc1cccc(NC(=S)NNC(=O)c2csc3c2CCC(C)C3)c1 (configuration not stated),23µM*,-7%,i,?,?,7%
Oc1ccccc1C=NNC(=S)Nc1ccc(F)cc1,i,?,?,5.8µM*,?,55%
O=C(c1ccc(Br)c([N+](=O)[O-])c1)N1CCN(Cc2ccccc2)CC1,i,-10%,i,1%,13%,-5%
CC1CCc2c(sc(NC(=O)CCCOc3ccc(C(C)(C)C)cc3)c2C(N)=O)C1 (configuration not stated),i,/,i,/,/,/
CCN1/C(=C\c2ccc3cc(C)ccc3[n+]2CC)Sc2cc(C)c(C)cc21,i,16µM*,?,/,?,2%
CCOC(CCn1ccc(O)c(Cc2ccc(Cl)cc2)c1=O)OCC,i,-1%,i,26%,-13%,0%
COc1ccc(S(=O)(=O)N2CCCCC2)cc1NC(=O)CNc1ccc(F)cc1C,i,1%,i,2%,3%,-47%
CCCCn1c(SCC(=O)NC2CC2)nc2ccccc2c1=O,i,1%,i,0%,?,-10%
Cc1ccc(N(C)S(=O)(=O)c2cccc(C(=O)OCC(=O)N3CCCC(C)C3)c2)cc1 (configuration not stated),21µM*,8%,i,9%,9%,-5%
Cc1cccc(Cn2nc(C)n3c(cc4cc(C)ccc43)c2=O)c1,i,/,i,/,/,/
NCCCn1c(C(=O)c2cc(Cl)c(N)c(Cl)c2)c2ccc([N+](=O)[O-])cc2[n+]1[O-],i,?,?,-21%,71%,1µM*
O=C(N/N=C/c1sc(N2CCOCC2)nc1-c1ccccc1)c1cccc(S(=O)(=O)N2CCCC2)c1,?,-4%,3.7µM*,?,15µM*,5%
Cc1ccc(N(CC(=O)Nc2ccc3c(c2)OCCO3)S(=O)(=O)c2c(C)noc2C)cc1,?,-15%,i,-10%,-3%[9.22 µM],-1%
C1CCN(CCC2CCCCN2)CC1 (configuration not stated),i,11%,?,-5%,/,/
NC(=O)c1ccc(NC(=O)CSC(=O)c2ccccc2)cc1,i,0%,?,0%,-1%,-11%
O=C(Nc1ncccc1O)c1ccc2c(c1)OCCO2,?,-9%,4.1µM*,-3%,11%,18%
Cn1nc(C(F)(F)F)c(C(=O)Nc2ccc(F)cc2F)c1Sc1cccc(Cl)c1,16µM*,-4%,i,?,?,?
COc1ccc(C2CC(c3ccc(F)cc3)=NN2c2ccccc2)cc1OC (configuration not stated),?,-18%,?,-26%,16µM*,?
Cc1c2ccccc2c(C)c2c1ccc1ccccc12,i,?,i,?,?,1.8µM*
CCc1ccc(-c2nc(CSCC(=O)NCc3ccccc3OC)c(C)o2)cc1,i,/,?,/,/,/
CCOc1cc2c(cc1O)C(=NO)CC1C2CCC2(C)C(O)CCC12 (configuration not stated),i,0.29µM*,i,?,?,?
SMILES,KB-V1 cytotox,HT1080NT lethal,KB-3-1 tox,HT1080 IDH1KD tx,MCF10A rerep,SW480 rerep
C[N+](C)(CCCCCI)c1ccc(/C=C/c2nc3ccccc3s2)cc1,i,/,?,/,/,/
CCn1c(SCC(=O)N/N=C/C(C)=C/c2ccco2)nnc1-c1ccccc1,15µM*,8%,i,1%,25%,5%
O=C(Nc1ccc(S(=O)(=O)NC2=NCCCCC2)cc1)c1ccc2ccccc2n1,23µM*,-1%,i,-4%,15%,-7%
CCOC(=O)c1[nH]c(C)c(C(=O)N2CCN(c3cccc(Cl)c3)CC2)c1C,13µM*,0%,i,?,5%,-3%
CC(C)(C)S(=O)N1Cc2cc(C(=O)NCc3ccc(Oc4ccccc4)cc3)nc(-c3cccc(-c4cc5ccccc5o4)c3)c2[C@H]1CCO (some centres not stated),i,18µM*,?,18µM*,/,/
Cc1cc(NC(=O)c2cccc(S(=O)(=O)N3CCCCCC3)c2)n(-c2ccccn2)n1,?,3%,i,2%,-6%,5%
O=c1[nH]c(=O)n(C2CCCCC2)c(O)c1C1=Nc2ccccc2SC(c2ccc(Cl)cc2)C1 (configuration not stated),i,/,i,/,/,/
Cn1c2ccccc2c(=O)c2ccc(Cl)cc21,13µM*,-1%,?,0%,/,/
CC(OC(=O)C1=Cc2ccccc2OC1)C(=O)NC1CCCC1 (configuration not stated),i,-5%,i,0%,-5%,15%
CN(C)C(CNC(=O)c1c(F)cccc1Cl)c1ccco1 (configuration not stated),i,0%,i,7%,?,-3%
COC(=O)C[C@H]1C=C[C@H](NC(=O)Nc2ccccc2OC)[C@@H](CO)O1,i,8%,i,22%,/,/
O=C(Nc1ccccc1)c1ccc(S(=O)(=O)NCc2cccnc2)cc1,21µM*,-25%,?,-16%,3%,-13%
CC1CC(C)CN(S(=O)(=O)c2ccc(NC(=O)c3ccc(=O)[nH]c3)cc2)C1 (configuration not stated),i,5.8µM*,4.6µM*,5.2µM*,5.8µM*,?
CCN(C(=O)Cn1nnc(-c2ccccc2)n1)C1CCS(=O)(=O)C1 (configuration not stated),i,-12%,i,-5%,4%,?
O=C(c1ccc(F)cc1)N1CCN(c2cc(N3CCCCC3)c(F)cc2[N+](=O)[O-])CC1,9.2µM*,0%[9.24 µM],i,?,30%,13%
CCOC(=O)N1CCN(c2c(NCc3ccc(Cl)cc3)c(=O)c2=O)CC1,i,?,10µM*,5.8µM*,10µM*,6.5µM*
Cc1scc(-c2n[nH]c(=S)n2C(C)c2ccccc2)c1C (configuration not stated),?,8%,?,3%,10µM*,13%
